Screens: PubChem BioAssay, National Center for Advancing Translational Sciences (NCATS)
DT40 TDP1 no CPT – qHTS for Inhibitors of human tyrosyl-DNA phosphodiesterase 1 (TDP1): qHTS in cells in absence of CPT; DT40 Tdp1-/- hTDP1 cells, no CPT, ATP luminescence, 48 h; Potency, µM (doses to about 46.2 µM), actives largely listed as inhibitors; 15% of 420,000 active; AID 686978, 2013; note: nearly all actives have a fitted effect of over 55% in size
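No-CPT arm: Tdp1-/-;hTDP1 DT40 cells (400/well) plus compounds, incubated ≥48 hr at 37 °C. Readout CellTiter-Glo luminescence.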
HT1080 IDH1KD tx – HT-1080 IDH1 knockdown cell toxicity (counter line); Potency, µM (series often up to 46.1 µM), hits mostly cytotoxic; HT-1080 IDH1 knockdown viability, ATP luminescence, 48 h; AID 686971; 2% of 360,000 active
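Cytotoxicity counter-line: IDH1KD HT-1080, 48 h, CellTiter-Glo. Curves classed by r2, magnitude and activity.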
TGFb inhibitor – inhibitors of TGF-b signaling; Potency, µM (doses to about 46.1 µM), usual class: inhibitors; 1.2% of 410,000 active; HepG2 CAGA-GFP TGF-b/SMAD3 reporter, GFP fluorescence, 18 h; TGF-beta stimulated, 500 pg/mL final; note: nearly all actives have a fitted effect of over 65% in size
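Cell-based qHTS in HEPG2 carrying a CAGA-GFP Smad reporter; compounds added before 500 pg/mL final TGF-beta, 18 h incubation at 37 degrees C, GFP fluorescence quantified per cell by imaging cytometry.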
HT1080-NT tox – kills 2HG-producing HT-1080-NT fibrosarcoma cells; Potency, µM (highest dose often 46.1 µM), hits mostly cytotoxic; 1.6% of 360,000 active; HT-1080-NT fibrosarcoma viability, CellTiter-Glo ATP luminescence, 48 h;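 note: NT is the 2HG producing partner of a matched IDH1 knockdown line; nearly all actives have a fitted effect of over 55% in size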
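Fibrosarcoma NT cells, 750 per well in 5% FBS RPMI, were exposed to compound for 48 hours. Viability: CellTiter-Glo luminescence.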
HepG2 viability – kills HepG2 cells in TGF-b inhibitor counter-screen; HepG2 CAGA-GFP viability, ATP luminescence, 18 h; Potency, µM (doses to about 46.1 µM), usual class: cytotoxic; 0.76% of 410,000 active; AID 588856
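CellTiter-Glo luminescence gave cytotoxicity after 18 hours at 37 degrees C. The cells were HepG2 CAGA-GFP in 1% FBS DMEM, stimulated with 500 pg/mL TGF-beta after compound addition. %Activity was normalised to no-cell wells (complete cell-killing) and DMSO (no toxicity), and curves were fitted and classified.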
DT40 TDP1 CPT – DT40-hTDP1 cell growth loss with CPT. chicken DT40 Tdp1-/-;hTDP1 cells + 20 nM CPT, ATP luminescence, 48 h. Potency, µM (series often up to 46.2 µM), usual class: inhibitors. 12% of 420,000 active. AID 686979; note: nearly all actives have a fitted effect of over 55% in size
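Chicken DT40 Tdp1-/- cells complemented with human TDP1, 400 cells/well, exposed to compounds plus 20 nM camptothecin for at least 48 h at 37 C; viability read as ATP content by CellTiter-Glo luminescence.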
Numbers stand for hits; - = inactive; ? = inconclusive; . = not tested or not shown; [ ] = another dose, or the depositor's remark. Only some compounds are listed: those with a hit (about 17% of all), similar ones and a draw of the others. Calls come from the whole dose curve; as a rule, active = well fitted curve in the direction sought with a large enough effect; inconclusive = small, poorly fitted or top-dose-only effect, or another doubt; inactive = no such curve, though single readings can be large; an effect the other way counts as inactive or inconclusive.

SMILES	DT40 TDP1 no CPT	HT1080 IDH1KD tx	TGFb inhibitor	HT1080-NT tox	HepG2 viability	DT40 TDP1 CPT
COc1ccc(OCC(=O)NC2CCSc3ccccc32)cc1 (centres undefined)	?	-	-	-	-	-
N#Cc1cnn(-c2nc3sc4c(c3c(=O)[nH]2)CCCC4)c1N	15µM	-	-	-	-	21µM
Cc1nc(-c2cccc(S(=O)(=O)N3CCC(C(=O)NCc4ccccc4)CC3)c2)no1	?	.	-	.	-	?
CCOc1ccc(C(=O)Nc2ccccc2C#N)cc1[N+](=O)[O-]	?	-	-	-	-	16µM
CCCCN1C(=O)/C(=C2\SC(N3CCCCC3)=NC2=O)c2ccccc21	?	-	-	-	-	23.1µM
COc1ccc(C2=NS(=O)(=O)N(C)C(C(=O)Nc3ccc(C(C)=O)cc3)=C2)cc1OC	12µM	-	?	-	-	18µM
Cc1ccc(NC(=S)N(CCCN(C)C)Cc2cc3cc4c(cc3[nH]c2=O)OCO4)c(C)c1	-	-	-	-	-	-
CN(C)c1ccc(/C=C(\C#N)c2ccccc2)cc1	2.6µM	10µM	-	12µM	-	2.6µM
CCN(CC(=O)Nc1ccc(OC)cc1)C(=O)c1ccc2[nH]c3c(c2c1)CC(C)CC3 (centres undefined)	?	-	-	-	-	?
CC(C)CNC(=O)C(=O)Nc1c2c(nn1-c1ccc(Cl)cc1)CSC2	-	.	-	.	-	?
COc1cccc(C(=O)N(C)CC(=O)Nc2ccc(F)c(F)c2F)c1	-	-	-	-	-	-
Cn1c(=O)c2c(nc(N3CCOCC3)n2Cc2ccc(Br)cc2)n(C)c1=O	20.6µM	.	-	.	-	10.3µM
CS(=O)(=O)N1N=C(c2ccccc2)CC1c1ccc2nccnc2c1 (centres undefined)	26µM	-	-	-	-	?
CCOC(=O)N1CCN(Cc2nc3cc(NC(=O)c4ccc(F)cc4)ccc3n2C(C)C)CC1	1µM	.	-	.	-	0.92µM
CSc1ccccc1C(=O)NCC(c1ccco1)N1CCCCC1 (centres undefined)	-	?	-	-	-	-
O=C(Cn1ncc2ccsc2c1=O)N1CCN(c2ccccc2F)CC1	.	.	-	.	-	.
Cc1cccc(-c2cc3nc(C)cc(NCCCn4ccnc4)n3n2)c1	23µM	?	-	?	-	?
Cn1c(COc2ccccc2O)[n+](C)c2ccccc21	-	-	-	-	-	-
CCNc1nc(NC(C)(C)C)nc(N(CC)n2cnnc2)n1	-	-	?	-	-	-
Cc1cccc2sc(N(CCN3CCOCC3)C(=O)CCS(=O)(=O)c3ccccc3)nc12	21µM	-	?	-	-	16µM
COc1ccc2nc(N3CCN(C(=O)C4CC4)CC3)sc2c1	-	.	?	.	-	-
COc1ccc([C@H]2C[C@H](n3cc(-c4ccc(F)cc4)nn3)[C@@H](O)CN2C(=O)C2CCCCC2)cc1	18µM	-	-	-	-	?
CN(C(=O)COC(=O)CSc1ccc(C(N)=O)cc1[N+](=O)[O-])C1CCCCC1	-	-	-	-	-	-
COc1ccc(S(=O)(=O)N2CCOCC2)cc1NC(=O)[C@@H]1CCCN1C(=O)c1cccs1	-	-	-	-	-	-
COc1ccc(S(=O)(=O)N2CCCCC2)cc1NC(=O)C1COc2ccccc2O1 (centres undefined)	23.1µM	-	-	-	-	23.1µM
SMILES	DT40 TDP1 no CPT	HT1080 IDH1KD tx	TGFb inhibitor	HT1080-NT tox	HepG2 viability	DT40 TDP1 CPT
Cc1cccc(NC(=O)c2cnn(-c3ccccc3)c2C)c1C	-	-	-	-	-	-
Cc1nn(C)c2ncc(C(=O)c3ccccc3O)cc12	?	-	-	-	-	?
O=[N+]([O-])c1cc([N+](=O)[O-])c(Oc2cncc(Cl)c2)cc1NC1CCCCCCC1	14.6µM	-	-	-	-	23.1µM
COc1ccc(Oc2ncc3nc(-c4ccc(Cl)cc4)c(=O)n(C)c3n2)cc1	-	.	.	.	.	-
COC(=O)CC1C(=O)NCCN1C(=O)c1oc2c(C)c(C)ccc2c1C (centres undefined)	?	-	-	-	-	-
COc1ccc(NCc2nn(CC(=O)c3ccc(Br)cc3)c3[n+]2CCCCC3)cc1	16.4µM	-	-	-	-	?
CCCCNC(=O)c1cccnc1SCC(=O)Nc1ccccc1OC	-	-	-	-	-	-
CN(CCc1ccc(Cl)c(Cl)c1)CC(O)COc1ccc(NS(C)(=O)=O)cc1 (centres undefined)	23µM	.	.	.	.	18µM
CC1(C)CC(NC(=O)c2cccc(S(=O)(=O)N(Cc3ccccc3)c3ccccc3)c2)CC(C)(C)N1	?	-	?	-	14µM	?
c1ccc(-c2nc(N3CCCCCC3)c3ccccc3n2)nc1	2.31µM	?	-	-	-	2.06µM
COc1cccc(CNC(=O)c2nc(Cn3nc(C)c(Br)c3C)no2)c1	?	.	-	.	-	-
CC(C)(C)OC(=O)C[C@@H]1C/C=C\C[C@@H](CC(=O)N(CCO)Cc2ccccc2)C(=O)NCCOC1=O	-	-	-	-	-	-
COc1cccc(/C=N/NC(=O)C(=O)N/N=C/c2cccc(OC)c2O)c1O	1.6µM	-	-	-	-	1µM
CC(C)(C)CC(=O)Nc1nnc(SCC(=O)N2CCCCC2)s1	?	-	-	-	-	-
O=c1c(-c2ccco2)nc2ccccc2n1C(c1ccccc1)c1nc2ccccc2[nH]1 (centres undefined)	23.1µM	?	.	?	.	16.4µM
COc1ccc2c(c1)C(=O)[C@@H](O)[C@H](c1ccc(OC)c(Br)c1)O2	?	-	?	-	-	20.6µM
